PubChem BioAssay AID493192 (National Center for Advancing Translational Sciences (NCATS), 2011)
Inconclusive results are not listed. Active and inactive are the calls of the source. The call rests on the fitted dose curve; in most records, active means well fitted activation curve with a large enough effect; inconclusive means small, poorly fitted or top-dose-only effect; inactive means no such curve, though single readings can be large or run the other way.

test: qHTS Assay for Identifying a Potential Treatment of Ataxia-Telangiectasia: Hit Validation; details: Ataxia-telangiectasia cell-based hit validation qHTS, in ATM-null A-T patient fibroblasts; series mostly up to 76.9 µM; activity change, positive = activation: at the top concentration;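 further: phospho-KAP1 level by AlphaLISA as a proxy for ATM-like kinase activity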; on activity change, positive = activation: 0% is about no effect
In short: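 hTERT-immortalized A-T patient fibroblasts (F2112) were dosed at up to 76.7 uM final for 60 min at 37C. After a further 30 min incubation, cells were lysed, and phospho-KAP1 was detected by AlphaLISA after 6 hr at 25C.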
Potency means the concentration at half of the fitted maximal effect.

SMILES	activity change, positive = activation	Potency
Cc1ccc(C(=O)Nc2sc3c(c2C(=O)O)CCCCC3)o1	11.1% (inactive)	
O=C(C[n+]1ccc2c(c1)nnn2-c1ccccc1)c1ccc(Cl)cc1	6.83% (inactive)	
COc1cccc(/C=N/NC(=O)c2cc3cc([N+](=O)[O-])ccc3s2)c1O		51.9 µM (active)
CCOc1cccc(C(=O)Nc2ccccc2N2CCN(C(=O)C(C)C)CC2)c1	-3.12% (inactive)	
COc1cc(/C=N/NC(=O)c2c(C)nc3ccc(Cl)cn23)cc(OC)c1OC	-2.81% (inactive)	
C[C@@H]1Cc2c(O)c(O)cc(O)c2C(=O)O1	-17.1% (inactive)	
COc1cc(CCC(C)NCc2ccccc2)ccc1O (stereo not given)	6.99% (inactive)	
COc1cc(C(=O)NCCC(=O)NCCCN2CCCCC2)cc(OC)c1OC	22.5% (inactive)	
CCn1nc(C)c(CNC(=O)c2cc(COc3ccc(F)cc3Cl)on2)c1C	0% (inactive)	
CNC(=O)Cc1csc2ccc(C)cc12	-17% (inactive)	
CCNC(=S)N(CCc1c(C)[nH]c2ccccc12)Cc1cccnc1	-30.6% (inactive)	
CC(C)NC(=O)c1ccc(COc2ccc(C(C)(C)C)cc2)o1	15.3% (inactive)	
CCC12CN(C(=O)c3ccc([N+](=O)[O-])cc3)CC(CC)(CN(C(=O)c3ccc([N+](=O)[O-])cc3)C1)C2=O	16.7% (inactive)	
COc1ccc(CCNC2=NCCS2)cc1OC	-5.56% (inactive)	
COC(=O)c1cccc2c1-c1ccccc1/C2=N\NC(N)=O	14.2% (inactive)	
CSc1nc(SCC(=O)O)c2c3c(sc2n1)COC(C)(C)C3	-4.55% (inactive)	
CN(C)Cc1ccc(F)cc1Sc1cc(Cl)ccc1Cl	-6.02% (inactive)	
Brc1c(C[n+]2ccccc2)nc2ccccn12	39.5% (inactive)	
CC(CCc1ccccc1)NC(=O)COC(=O)c1ccc(F)cc1 (stereo not given)	0% (inactive)	
CCOc1ccc(NC2=CC(=O)CCC2)cc1	17.7% (inactive)	
